About 79,000 compounds went through this panel and 15% of them were active in at least one assay; those are over-represented in the sample as a whole. Active and inactive are the calls of the source. Cut-off read from the data, not from the text of the source: active = growth inhibition above about 70%; inactive = the rest.
How the values were obtained:
[1] = NCI Yeast Anticancer Drug Screen. Data for the rad50 strain (AID 155);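 note: 0% = growth of vehicle-only cultures of the same strain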; conditions: S. cerevisiae rad50 strain growth inhibition; at 50.0 µM; stronger effect = higher value
Procedure, shortened: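 Readout: growth inhibition relative to vehicle-treated cultures. Compound exposure was carried out in a genetically defined yeast strain deficient in DNA damage repair.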

[2] = NCI Yeast Anticancer Drug Screen. Data for the mec2-1 strain (AID 157); conditions: S. cerevisiae mec2-1 strain, at 50.0 µM, stronger effect = higher value
Procedure, shortened: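 Readout is yeast growth inhibition, normalised to vehicle-treated controls, in the mec2-1 strain exposed to compound.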

[3] = NCI Yeast Anticancer Drug Screen. Data for the sgs1 mgt1 strain (AID 161);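 note: 0% = growth of cultures given vehicle only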; conditions: S. cerevisiae sgs1 mgt1 strain, at 50.0 µM, stronger effect = higher value
Procedure, shortened: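 Percent growth inhibition was derived by comparing compound-exposed mutant yeast with vehicle-exposed cultures. The strain carries alterations in DNA damage repair.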

[4] = NCI Yeast Anticancer Drug Screen. Data for the cln2 rad14 strain (AID 165);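 note: 0% = growth equal to vehicle treated cultures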; conditions: S. cerevisiae cln2 rad14 strain, at 50.0 µM, stronger effect = higher value
Procedure, shortened: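 Relative to vehicle controls, growth inhibition of compound-treated cln2 rad14 yeast was recorded.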

[5] = NCI Yeast Anticancer Drug Screen. Data for the bub3 strain (AID 167); conditions: S. cerevisiae bub3 mutant strain, at 50.0 µM, stronger effect = higher value
Procedure, shortened: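 Readout: yeast growth inhibition, expressed relative to vehicle-only wells. The test organism is a mutant strain from a panel with lesions in DNA repair or checkpoint genes.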

[6] = NCI Yeast Anticancer Drug Screen. Data for the mlh1 rad18 strain (AID 175); conditions: S. cerevisiae mlh1 rad18 strain growth inhibition; at 50.0 µM; stronger effect = higher value
Procedure, shortened: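 Test agents were incubated with a yeast strain of defined genotype (DNA damage repair defect). Inhibition of growth was derived by comparison with vehicle-exposed cultures.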

Measured: growth inhibition

NC(Cc1ccc2c(c1)OCO2)c1ccccc1 (stereo unspecified)
inactive: [1] -0.1% | [2] 9.05% | [3] 3.25% | [4] -27.3% | [5] 0.45% | [6] 4.45%

CN1CCC(O)(c2ccccc2)C(C(O)c2ccccc2)C1 (stereo unspecified)
inactive: [1] 5.2% | [2] -21.7% | [3] 17.9% | [4] -8.55% | [5] -23.9% | [6] -20.6%

N#Cc1ccc(Cc2ccccn2)cc1Cl
inactive: [1] -1.55% | [2] -1.55% | [3] -8.9% | [4] 2.1% | [5] -18.9% | [6] 4.25%

CCOC(=O)C1C(c2ccco2)C2(C#N)C(=N)OC1(C)C2(C#N)C#N (stereo unspecified)
inactive: [1] 3.45% | [2] 12.3% | [3] -39.5% | [4] -0.9% | [5] -36.8% | [6] -52%

N#CCC#N
inactive: [1] -3.7% | [2] -3.95% | [3] 16.3% | [4] -3.1% | [5] 2.75% | [6] -1%

CN1C2CCC1CC(OC(=O)c1cccc(O)c1)C2 (stereo unspecified)
inactive: [1] 30.9% | [2] 0.55% | [3] 0.9% | [4] 4.95% | [5] 15.9% | [6] 16.4%

N#CC1(c2ccccc2)CCNCC1
inactive: [1] -2.2% | [2] -33.5% | [3] -3.15% | [4] 1.05% | [5] -0.5% | [6] -17.8%

O=C1C2C3c4ccccc4C(C2C(=O)N1c1ccccc1)[n+]1ccccc13 (stereo unspecified)
inactive: [1] 47.8% | [2] 16.1% | [3] 41.7% | [4] -13.2% | [5] 7.1% | [6] 30.2%

[N-]=[N+]=CC(=O)C1(C(=O)C=[N+]=[N-])CC1
inactive: [1] -14.7% | [2] -11.2% | [3] -41% | [4] -18.1% | [5] -16.9% | [6] -27.1%

C[Si]1(C)CCCC2(C1)C(=O)NC(=O)NC2=O
inactive: [1] -31.6% | [2] -17.3% | [3] -9% | [4] -1.75% | [5] -4.2% | [6] -41.5%

COc1ccc(C(C)(C)CC(C)(C)C)cc1
inactive: [1] 39% | [2] 2.55% | [3] 32.8% | [4] 12.1% | [5] 6.1% | [6] -0.85%

CCOP(=O)(OCC)/C(C#N)=C/c1ccc(OC)cc1
inactive: [1] 2.9% | [2] -1.8% | [3] -11.4% | [4] 11.7% | [5] 11.1% | [6] -1.05%

CN1CCCC(O)(C(=O)c2ccccc2)C1 (stereo unspecified)
inactive: [1] 4.15% | [2] -15.2% | [3] 0.7% | [4] -16% | [5] -9.35% | [6] 12.9%

Oc1ccc(Br)cc1
inactive: [1] 1.15% | [2] -18.1% | [3] -14.4% | [4] -14.3% | [5] -15.1% | [6] -6.5%

CC12CCC3C(CCC4=CC(O)CCC43C=O)C1(O)CCC2c1ccc(=O)oc1 (stereo unspecified)
inactive: [1] 7.15% | [2] -35% | [3] 18.1% | [4] 15.2% | [5] -11.2% | [6] 5.05%

CCN(CC)CCn1c(=O)n(C)c2ccccc21
inactive: [1] 2.75% | [2] -18.7% | [3] -13.3% | [4] -35% | [5] -1.65% | [6] 20.9%

[CH3][Sn]1([CH3])[O]CC(COc2cc(Cl)c(Cl)cc2Cl)[O]1 (stereo unspecified)
inactive: [1] -22.4% | [2] 6.65% | [3] 2.95% | [4] 5.35% | [5] -10.1% | [6] 4.5%

CCCC(=O)[O-].N.N.N.N.N.[Co+3].[O-][Cl+3]([O-])([O-])[O-]
inactive: [1] -23.8% | [2] -2.3% | [3] -41% | [4] 8% | [5] 1.7% | [6] -21.9%

Cc1ccc(S(N)(=O)=O)cc1 (tested in a mixture with another compound)
inactive: [1] 14.9% | [2] 7.9% | [3] 8.8% | [4] 10.8% | [5] 29.4% | [6] 13%

Nc1ccc(P(=O)(O)O)cc1
inactive: [1] -7.8% | [2] -9.55% | [3] -11.7% | [4] -36.1% | [5] -1.05% | [6] -3.95%

CN1CCC[N+](C)=C1c1ccc(N(C)C)cc1
inactive: [1] -22.7% | [2] -12.3% | [3] -4.5% | [4] -14.2% | [5] -10.1% | [6] -7.15%

O=NNc1ccc(C(F)(F)F)cn1
inactive: [1] -7.95% | [2] -6.95% | [3] -17.9% | [4] -5.75% | [5] -17.4% | [6] -15.2%

CCc1ccccc1[N+](=O)[O-]
inactive: [1] 27.2% | [2] 28.7% | [3] 3.8% | [4] 4.65% | [5] 6.45% | [6] 21.2%

CCOC(CCCN1CCC2(CC1)C(=O)N(C)CN2c1ccccc1)(OCC)c1ccc(F)cc1
inactive: [1] 8.45% | [2] 20.8% | [3] 16.4% | [4] 2.3% | [5] 30.2% | [6] 25.2%

CCC(=O)[O][Sn]([CH3])([CH3])[O][Sn]([CH3])([CH3])[O]C(=O)CC
inactive: [1] -2.55% | [2] 18.1% | [3] -28.8% | [4] 11.8% | [5] -16.9% | [6] 3.25%

CCCCOP(=O)(OCCCC)SCl
inactive: [1] -9.4% | [2] 1.7% | [3] 3.2% | [4] 13.9% | [5] -11.1% | [6] 6%

CC(=O)NC(CS)C(=O)[O-].CC(=O)NC(CS)C(=O)[O-].N.N.[Pt+4] (stereo unspecified)
inactive: [1] 7.85% | [2] -9.85% | [3] 15.2% | [4] -38.1% | [5] 14.4% | [6] 27.2%

C=CCP(c1ccccc1)c1ccccc1
inactive: [1] -2% | [2] -3.75% | [3] -8.65% | [4] 8% | [5] 9.1% | [6] -13.5%

CCOP(=O)(/C=C/c1cc(OC)ccc1OC)OCC
inactive: [1] -0.05% | [2] -12.8% | [3] -32.4% | [4] -24.5% | [5] -29.8% | [6] -26.1%

CC1(C)N=C(N)N=C(N)N1c1ccc(CCc2cc(Cl)ccc2S(=O)(=O)F)c(Cl)c1
active: [1] 99.5% | [2] 99.7% | [3] 99.7% | [4] 99.2% | [5] 99.3% | [6] 99.5%

CC1=CC(=O)CCC12CCOC2=O (stereo unspecified)
inactive: [1] -54.1% | [2] -20.1% | [3] -21.3% | [4] -40.6% | [5] -13.2% | [6] -7.55%

CN(C)C(=O)Sc1c(S(=O)(=O)F)ccc(Cl)c1Cl
inactive: [1] 22.4% | [2] 14.8% | [3] 10.3% | [4] 20.9% | [5] 6.15% | [6] 8.6%

CC(C)OP(=O)(NC(=S)c1ccccc1)OC(C)C
inactive: [1] 19.1% | [2] 21% | [3] 36.4% | [4] 11.4% | [5] 13.8% | [6] 13.9%

CSc1nc2cc(Cl)ccc2c2c1C=NCCN2
inactive: [1] 28.6% | [2] 19.2% | [3] 13.7% | [4] -43.4% | [5] -24.1% | [6] 4.05%

CC(C)N([PH2+]N(C(C)C)C(C)C)C(C)C.[C-]#[O+].[C-]#[O+].[C-]#[O+].[C-]#[O+].[C-]#[O+].[Mo]
inactive: [1] 9.4% | [2] 15.9% | [3] -2.2% | [4] 17.1% | [5] 6.35% | [6] -1.35%

CCOC(=O)/C(=C\c1ccc(Cl)cc1)[Se]c1ccccc1
inactive: [1] 56.9% | [2] 5.7% | [3] 28.9% | [4] 20.6% | [5] 11.3% | [6] 43%

CCC1NCCc2cc(OC)c(O)cc21 (stereo unspecified)
inactive: [1] -5.9% | [2] 0.35% | [3] -6.25% | [4] 1.4% | [5] 1.85% | [6] -11.4%

C=CC[As+](c1cccc2ccccc12)(c1cccc2ccccc12)c1cccc2ccccc12
inactive: [1] -61.5% | [2] -14.1% | [3] -15.1% | [4] -33.4% | [5] 5.15% | [6] -11.5%

CCOP(=O)(OCC)Oc1c(Cl)c(Cl)c(Cl)c(Cl)c1Cl
inactive: [2] 47.4% | [4] 28.4% | [5] 23.9%
active: [1] 70.3% | [3] 86% | [6] 78.5%

O=C(O)C1CCCN1[N+](=O)[O-] (stereo unspecified)
inactive: [1] -21.7% | [2] -5.95% | [3] -5.15% | [4] -12.9% | [5] -5.55% | [6] -8.15%

CSCCC(N)C(=O)O.[Pb] (stereo unspecified)
inactive: [1] -17.9% | [2] -10.3% | [3] 13.1% | [4] -40.4% | [5] -12.4% | [6] -20.2%

From PubChem BioAssay (NCI)
